Sampled rows, rich in hits. Any-hit rate of the full collection: about 12%.
Sfp inh: qHTS Assay for Inhibitors of Bacillus subtilis Sfp phosphopantetheinyl transferase (PPTase). hit rate 3.5% among 310,000. 4'-phosphopantetheinyl transferase ffp (Bacillus subtilis), Q9F4F7. Biochemical Sfp PPTase activity, qHTS. Potency, µM, without a hit: largest response in the series, negative = inhibition, hits mostly inhibitors;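 note: the enzyme is Sfp with the accession as filed and its product quenches rhodamine fluorescence; 0% = enzyme reaction without inhibitor and -100% = no enzyme wells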
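With Hepes-Na pH 7.6 buffer containing 10 mM MgCl2, Sfp (15 nM) modified BHQ-2-YbbR (12.5 uM) using rhodamine-CoA (5 uM). Two reads 30 minutes apart at 525/598 nm yielded each well's rate.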
BAZ2B block: qHTS Assay for Inhibitors of BAZ2B | Bromodomain adjacent to zinc finger domain protein 2B (Homo sapiens), Q9UIF8 | AlphaScreen BAZ2B-H3K14Ac peptide displacement | Potency, µM (series often up to 114 µM), inactives show top-dose activity change, negative = inhibition, most hits filed as inhibitors | hit rate 4.4% among 360,000; note: % is set by controls: 0 for no effect and ±100 for the full control effect; nearly all actives have a fitted effect of over 60% in size
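Multi-concentration screen (max 110 uM) measuring displacement of acetylated histone H3 peptide from BAZ2B by AlphaScreen, using 50 nM protein, 50 nM peptide and 10 ug/mL streptavidin donor plus Ni-chelate acceptor beads.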
G9a inh: qHTS Assay for Inhibitors of Histone Lysine Methyltransferase G9a; hit rate 8.8% among 350,000; AID 504332, 2011; G9a H3K9 monomethylation, AlphaScreen, 2 h; Potency, µM (doses to about 102 µM), for inactives: at the top dose activity, negative = inhibition, hits mostly inhibitors; Histone-lysine N-methyltransferase EHMT2 (Homo sapiens), Q96KQ7; note: % is set by controls: 0 for no effect and ±100 for the full control effect; nearly all actives have a fitted effect of over 75% in size
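AlphaScreen read-out: biotin-H3K9 peptide (500 nM) methylation by 20 nM enzyme with 20 uM SAM, 2 h at room temperature after 15 min compound preincubation; anti-monomethyl H3K9 antibody plus donor/acceptor beads, 10 min dark.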
HP1b binding inh: HTS for Inhibitors of HP1-beta Chromodomain Interactions with Methylated Histone Tails | AlphaScreen HP1-beta / biotin-H3K9me3 peptide binding | Potency, µM (top dose mostly 114 µM), inactives show at the top dose activity change, negative = inhibition, hits mostly inhibitors | hit rate 0.56% among 390,000 | AID 540317, 2011; note: nearly all actives have a fitted effect of over 70% in size
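HP1-beta protein (50 nM final) preincubated 30 min at room temperature with biotinylated H3(1-18)K9me3 peptide (50 nM) in PBS pH 7.4, 0.01% Tween-20, then compound added for 30 min. AlphaScreen streptavidin donor/nickel chelate acceptor beads (10 ug/mL final), 30 min dark, luminescence read.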
PLK1 PBD inh: qHTS for Inhibitors of PLK1-PDB (polo-like kinase 1 - polo-box domain): Primary Screen. Plk1 PBD binding of FITC phosphopeptide, fluorescence polarization. Potency, µM, without a hit: max response, negative = inhibition, most hits filed as inhibitors. hit rate 2.8% among 360,000; note: series mostly up to about 57 µM; % is set by controls: 0 for no effect and ±100 for the full control effect; nearly all actives have a fitted effect of over 65% in size
JMJD2A Tudor: qHTS Assay for Inhibitors of JMJD2A-Tudor Domain. AlphaScreen JMJD2A-Tudor / H3K4me3 peptide binding. Potency, µM (top dose mostly 114 µM), for the others: top-dose activity change, negative = inhibition, actives largely listed as inhibitors. hit rate 4.4% among 390,000. AID 504339, 2011; note: % is set by controls: 0 for no effect and ±100 for the full control effect; nearly all actives have a fitted effect of over 50% in size
Target sequence (O75164 whole entry, looked up, the tested form may be a part): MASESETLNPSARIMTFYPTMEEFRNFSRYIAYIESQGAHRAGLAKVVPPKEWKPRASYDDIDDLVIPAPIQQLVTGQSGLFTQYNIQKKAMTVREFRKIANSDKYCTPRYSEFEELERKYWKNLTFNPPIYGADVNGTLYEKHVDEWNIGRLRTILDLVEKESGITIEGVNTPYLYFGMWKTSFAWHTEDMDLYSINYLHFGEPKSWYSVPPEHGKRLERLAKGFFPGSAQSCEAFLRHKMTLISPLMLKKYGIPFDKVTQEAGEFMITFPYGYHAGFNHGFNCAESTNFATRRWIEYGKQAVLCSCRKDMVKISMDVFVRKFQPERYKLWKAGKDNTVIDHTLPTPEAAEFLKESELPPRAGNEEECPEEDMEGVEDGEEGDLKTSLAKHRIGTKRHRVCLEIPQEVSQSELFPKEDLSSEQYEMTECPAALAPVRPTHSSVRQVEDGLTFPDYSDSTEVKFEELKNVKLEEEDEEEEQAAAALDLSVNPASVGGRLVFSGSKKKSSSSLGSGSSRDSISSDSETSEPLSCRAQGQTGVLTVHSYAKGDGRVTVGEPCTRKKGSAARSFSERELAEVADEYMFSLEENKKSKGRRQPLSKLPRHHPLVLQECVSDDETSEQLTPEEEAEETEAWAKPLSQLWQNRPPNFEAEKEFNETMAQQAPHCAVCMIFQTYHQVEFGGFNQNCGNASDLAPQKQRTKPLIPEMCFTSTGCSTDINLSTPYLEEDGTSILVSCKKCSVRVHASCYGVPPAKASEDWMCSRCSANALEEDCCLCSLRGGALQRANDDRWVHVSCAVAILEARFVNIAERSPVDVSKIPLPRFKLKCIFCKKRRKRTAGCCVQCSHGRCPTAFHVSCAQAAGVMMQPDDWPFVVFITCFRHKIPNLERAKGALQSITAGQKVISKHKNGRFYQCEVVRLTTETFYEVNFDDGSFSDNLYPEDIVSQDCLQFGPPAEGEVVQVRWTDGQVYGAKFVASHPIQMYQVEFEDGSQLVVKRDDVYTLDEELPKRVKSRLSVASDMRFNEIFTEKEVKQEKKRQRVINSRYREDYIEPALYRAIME
Starred values were filed as active, the others as inactive; u = inconclusive; x = not tested or not shown; [ ] = dose if it differs, or a comment. Calls come from the whole dose curve; as a rule, active = well fitted curve in the direction sought with a large enough effect; inconclusive = small, poorly fitted or top-dose-only effect, or another doubt; inactive = no such curve, though single readings can be large; an effect the other way counts as inactive or inconclusive. Potency is the fitted concentration of half-maximal effect.

SMILES | Sfp inh | BAZ2B block | G9a inh | HP1b binding inh | PLK1 PBD inh | JMJD2A Tudor
O=C(NNC(=O)c1cnccn1)c1cccc([N+](=O)[O-])c1 | 2.5µM* | 2% | 0.56µM* | 14% | -10% | -28%
COC(=O)[C@@]1(Cc2ccc(OC)cc2)[C@H]2c3cc(C(=O)N4CCCC4)n(Cc4ccc(OC)c(OC)c4)c3C[C@H]2CN1C(=O)c1ccccc1 | -7% | u | 45µM* | x | x | x
Nn1cnnc1N/N=C/c1cc(Br)cc(Br)c1O | 10% | 32µM* | 24%[2.33 µM] | 36% | -8% | 89µM*
COc1cc(CNC2CCCC2)cc(Cl)c1OCc1ccccc1F | 0% | 9% | -39%[59 µM] | 40% | -6% | -10%
COc1cccc(C(=O)N2CCN(C3CCN(Cc4ccccc4)CC3)CC2)c1 | u | 28µM* | 8.9µM* | x | x | x
CCN1CCN(c2ccc(S(=O)(=O)N3CCCCC3)cc2NC(=O)COc2ccc(F)cc2Cl)CC1 | u | u | u | -9% | 3% | u
CCOc1ccccc1Nc1nc(-c2sc(NC(=O)c3ccccc3)nc2C)cs1 | 2% | u | 32µM* | x | x | x
O=C(OCc1nnc(-c2ccccc2)o1)c1ccc(S(=O)(=O)NCc2ccco2)cc1 | -20% | 79µM* | 9%[12.7 µM] | u | -26% | 79µM*
O=C(c1csnn1)N1CCC2(CCCN(c3ncccn3)C2)CC1 | 16% | x | 1%[12.7 µM] | x | x | x
CC(=O)c1ccc(NC(=S)Nc2cccc(S(=O)(=O)Nc3c(C)n(C)n(-c4ccccc4)c3=O)c2)cc1 | 22µM* | x | u | 16% | 24µM* | -22%
O=S(=O)(c1cccc(S(=O)(=O)N2CCC(Cc3ccccc3)CC2)c1)N1CCOCC1 | 13% | -3% | u | -6% | 27µM* | -5%[11.4 µM]
COCCN(C(=O)CSc1nnc(-c2ccccc2C)n1C)c1c(N)n(Cc2ccccc2)c(=O)[nH]c1=O | 6% | -12% | 8.9µM* | 1% | -7% | -18%
C/C(Cn1nnc([N+](=O)[O-])n1)=N\NC(=O)c1ccc(O)cc1O | -9% | 9% | -3%[59 µM] | 17% | -10% | u
Cc1ccc(C)c(NC(=O)CSc2n[nH]c(-c3ccccn3)n2)c1 | -15% | 4.5µM* | 61% | 15% | 4% | 1.3µM*
O=[N+]([O-])c1ccc(N/N=C2/CCCCC2c2ccccn2)cc1 (stereo not given) | -15% | u | 32µM* | -11%[57 µM] | -20% | 16µM*
CCOC(=O)/C(=C/c1ccc(OC(=O)c2ccccc2)cc1)C(C)=O | u | 4% | 45µM* | 50% | 5.3µM* | 8%
COc1ccc(N2CCN(C(=O)c3ccc(Cn4nc(C)c([N+](=O)[O-])c4C)o3)CC2)cc1 | 17% | u | 3.5µM* | -9% | -5% | -34%
COc1ccccc1OCC(=O)NNC(=O)CSC(=S)N1CCCC1 | x | 4% | 26%[12.7 µM] | 29% | -11% | -17%
O=C(CCCC(=O)OCC(=O)c1cccs1)Nc1ccc(Oc2ccccc2)cc1 | 21% | 39%[57.1 µM] | 21%[59 µM] | 0% | 30µM* | -25%[11.4 µM]
CCOc1ccc(CCNC(=O)c2cnc3c(-c4ccc(F)cc4)c(C)nn3c2C)cc1OCC | x | -11% | 11%[59 µM] | 76% | x | u
CCCN1CCCC(c2cccc(S(C)(=O)=O)c2)C1 (stereo not given) | -16% | x | x | x | x | x
Cc1ccc([N+](=O)[O-])cc1S(=O)(=O)N1CCNCC1 | 20% | -17% | -9% | 1% | 15µM* | -22%[11.4 µM]
Cc1ccc(NC(=O)[C@@H]2CCCN2S(=O)(=O)c2ccc(Cl)cc2)cc1 | x | x | x | 11% | -10% | -8%
COc1cccc(CN2CCNC(=O)C2CC(=O)NCC2CCOCC2)c1 (stereo not given) | 1% | 0% | 50µM* | 40% | -10% | -12%
Cc1ccc(S(=O)(=O)Nc2ccc(-c3ccc(N4CCCCCC4)nn3)cc2)cc1C | x | -2% | 1%[59 µM] | -1%[57 µM] | x | -18%
SMILES | Sfp inh | BAZ2B block | G9a inh | HP1b binding inh | PLK1 PBD inh | JMJD2A Tudor
Cc1c(-c2ccc(F)cc2)nc(N)c(C#N)c1-c1ccco1 | -1% | 5% | u | 30% | -6% | 0%
CCOc1ccccc1NC(=O)CSc1nccn1Cc1ccc(F)cc1 | x | u | -33%[59 µM] | 8%[57 µM] | x | -27%
Cc1c(C(=O)Nc2ccccc2Br)oc2ccc(S(=O)(=O)N3CCCCCC3)cc12 | x | 2% | 1%[59 µM] | 21% | x | u
COc1ccc(C(=O)Nc2ccc(S(=O)(=O)NCc3ccco3)cc2)cc1OC | -7% | -1% | 40µM* | 0% | -7% | u
CCOc1ccc(N2Cc3ccccc3C2)cc1 | 3% | x | 2.5µM* | 15% | -12% | -22%
NS(=O)(=O)c1cccc(NC(=O)CSc2nnc(NC3CC3)s2)c1 | x | x | x | x | -3% | x
O=C(O)Cc1sc(N/N=C\c2ccccc2)nc1-c1ccccc1 | 40µM* | u | 3.2µM* | -23% | 12µM* | u
Cc1ccccc1-c1ccc2ncnc(NCCN3CCOCC3)c2c1 | 7% | x | -4%[0.501 µM] | x | x | x
CCOC(=O)c1sc(NC(=O)CCN2CC(C)OC(C)C2)c(C(=O)OCC)c1C (stereo not given) | 18% | -9% | 45µM* | x | x | x
COc1cc(S(=O)(=O)Nc2ccc(C(=O)NCC(=O)O)cc2)ccc1NC(C)=O | -12% | -13% | 50µM* | 29% | -1% | 3%
CCCCc1n[nH]c(=S)n1Cc1ccc(Cl)cc1 | -13% | -12% | 3.5µM* | 19% | -21% | u
COc1ccc(C2CC(c3cccs3)=NN2C(=O)c2ccco2)cc1OC (stereo not given) | -9% | u | -3%[59 µM] | -9% | -10% | -27%
O=C(Nc1nccs1)[C@@H]1CCCN1S(=O)(=O)c1ccccc1F | x | 7% | 40µM* | 32% | -11% | 1%
O=C1CN(C(=O)CSc2nc3ccccc3n2CCc2ccccc2)c2ccccc2N1 | -17% | -34% | 10µM* | 22% | -6% | -1%
CC(C(=O)Nc1ccc(N(C)C)cc1)N1C(=O)c2ccccc2S1(=O)=O (stereo not given) | x | u | 14µM* | u | -11% | 45µM*
O=C(NNC(=O)C12CC3CC(CC(C3)C1)C2)c1csc(N2CCOCC2)n1 | x | -5% | 34% | 74% | -6% | -3%
CCOCc1nnc(NC(=O)COc2ccc3c(c2)OCO3)s1 | -8% | -24% | u | -26% | -29% | -30%
COC(=O)C1(C)NC(c2ccccc2C)C2C(=O)N(c3ccccc3)C(=O)C21 (stereo not given) | -3% | -33% | 11% | 47% | 0% | -14%
CCN(CC)S(=O)(=O)c1ccc(NN)nc1 | 13µM* | x | -2% | -4% | 24µM* | 20µM*

Screens from PubChem.
